According to ChEMBL document CHEMBL1961873, “Compounds: GSK PKIS; Assays: Nanosyn kinase panel” (2012):

Key:
[1] = biological target: Tyrosine-protein kinase Fer (Homo sapiens) (UniProt P16591); conditions: at 1 µM
[2] = biological target: Tyrosine-protein kinase Fes/Fps (Homo sapiens) (UniProt P07332); conditions: at 0.1 µM
[3] = biological target: Tyrosine-protein kinase Fes/Fps (Homo sapiens) (UniProt P07332); conditions: at 1 µM
[4] = biological target: Fibroblast growth factor receptor 1 (Homo sapiens) (UniProt P11362); conditions: at 0.1 µM
[5] = biological target: Fibroblast growth factor receptor 1 (Homo sapiens) (UniProt P11362); conditions: at 1 µM
[6] = biological target: Fibroblast growth factor receptor 2 (Homo sapiens) (UniProt P21802); conditions: at 0.1 µM
[7] = biological target: Fibroblast growth factor receptor 2 (Homo sapiens) (UniProt P21802); conditions: at 1 µM
[8] = biological target: Fibroblast growth factor receptor 3 (Homo sapiens) (UniProt P22607); conditions: at 0.1 µM
[9] = biological target: Fibroblast growth factor receptor 3 (Homo sapiens) (UniProt P22607); conditions: at 1 µM
[10] = biological target: Fibroblast growth factor receptor 4 (Homo sapiens) (UniProt P22455); conditions: at 0.1 µM;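 note: values are mean percent inhibition of FGFR4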
Fibroblast growth factor receptor 4 (Homo sapiens), sequence (P22455 22-802 limits assumed): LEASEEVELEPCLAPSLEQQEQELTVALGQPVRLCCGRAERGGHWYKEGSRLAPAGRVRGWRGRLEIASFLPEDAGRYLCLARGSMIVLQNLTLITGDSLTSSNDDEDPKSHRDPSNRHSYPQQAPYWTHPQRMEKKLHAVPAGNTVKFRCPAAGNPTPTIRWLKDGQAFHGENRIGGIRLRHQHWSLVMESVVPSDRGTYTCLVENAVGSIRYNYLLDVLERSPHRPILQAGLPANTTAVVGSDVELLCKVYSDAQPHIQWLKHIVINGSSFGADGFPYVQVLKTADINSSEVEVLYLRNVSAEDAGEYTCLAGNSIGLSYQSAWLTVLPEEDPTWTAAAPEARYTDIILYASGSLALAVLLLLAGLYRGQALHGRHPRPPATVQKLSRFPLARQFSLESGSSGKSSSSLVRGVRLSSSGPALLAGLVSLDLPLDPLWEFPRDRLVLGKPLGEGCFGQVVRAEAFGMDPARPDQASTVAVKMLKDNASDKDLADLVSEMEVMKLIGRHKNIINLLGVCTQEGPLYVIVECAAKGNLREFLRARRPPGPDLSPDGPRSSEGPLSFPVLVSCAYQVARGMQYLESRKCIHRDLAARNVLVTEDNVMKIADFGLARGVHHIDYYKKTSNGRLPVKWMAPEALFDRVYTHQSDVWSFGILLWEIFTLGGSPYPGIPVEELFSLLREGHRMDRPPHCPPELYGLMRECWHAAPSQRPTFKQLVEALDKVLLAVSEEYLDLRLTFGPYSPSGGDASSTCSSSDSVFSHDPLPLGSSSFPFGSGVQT

Fibroblast growth factor receptor 1 (Homo sapiens), sequence (P11362 22-822 limits assumed): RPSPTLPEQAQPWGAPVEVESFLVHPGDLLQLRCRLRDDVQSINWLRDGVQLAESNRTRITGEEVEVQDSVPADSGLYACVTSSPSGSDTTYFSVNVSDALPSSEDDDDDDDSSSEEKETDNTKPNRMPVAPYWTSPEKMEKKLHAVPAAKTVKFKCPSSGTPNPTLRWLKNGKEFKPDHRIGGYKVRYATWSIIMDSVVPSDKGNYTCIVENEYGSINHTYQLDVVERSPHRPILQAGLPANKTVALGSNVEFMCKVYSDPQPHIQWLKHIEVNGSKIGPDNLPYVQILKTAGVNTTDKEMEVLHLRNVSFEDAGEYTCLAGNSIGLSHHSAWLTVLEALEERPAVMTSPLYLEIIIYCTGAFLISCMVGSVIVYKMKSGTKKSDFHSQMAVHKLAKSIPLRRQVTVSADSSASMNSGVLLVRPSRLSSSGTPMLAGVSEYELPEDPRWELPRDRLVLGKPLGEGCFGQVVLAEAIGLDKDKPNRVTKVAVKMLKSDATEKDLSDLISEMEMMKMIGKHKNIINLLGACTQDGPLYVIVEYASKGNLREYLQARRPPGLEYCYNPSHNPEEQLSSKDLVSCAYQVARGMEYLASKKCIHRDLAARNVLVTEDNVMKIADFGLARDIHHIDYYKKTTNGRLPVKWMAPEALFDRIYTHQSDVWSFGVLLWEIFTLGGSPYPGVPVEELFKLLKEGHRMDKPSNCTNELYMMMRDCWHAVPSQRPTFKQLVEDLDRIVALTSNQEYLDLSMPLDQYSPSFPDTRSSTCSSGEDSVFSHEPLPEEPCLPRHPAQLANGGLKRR
Fibroblast growth factor receptor 3 (Homo sapiens), sequence (P22607 23-806 limits assumed): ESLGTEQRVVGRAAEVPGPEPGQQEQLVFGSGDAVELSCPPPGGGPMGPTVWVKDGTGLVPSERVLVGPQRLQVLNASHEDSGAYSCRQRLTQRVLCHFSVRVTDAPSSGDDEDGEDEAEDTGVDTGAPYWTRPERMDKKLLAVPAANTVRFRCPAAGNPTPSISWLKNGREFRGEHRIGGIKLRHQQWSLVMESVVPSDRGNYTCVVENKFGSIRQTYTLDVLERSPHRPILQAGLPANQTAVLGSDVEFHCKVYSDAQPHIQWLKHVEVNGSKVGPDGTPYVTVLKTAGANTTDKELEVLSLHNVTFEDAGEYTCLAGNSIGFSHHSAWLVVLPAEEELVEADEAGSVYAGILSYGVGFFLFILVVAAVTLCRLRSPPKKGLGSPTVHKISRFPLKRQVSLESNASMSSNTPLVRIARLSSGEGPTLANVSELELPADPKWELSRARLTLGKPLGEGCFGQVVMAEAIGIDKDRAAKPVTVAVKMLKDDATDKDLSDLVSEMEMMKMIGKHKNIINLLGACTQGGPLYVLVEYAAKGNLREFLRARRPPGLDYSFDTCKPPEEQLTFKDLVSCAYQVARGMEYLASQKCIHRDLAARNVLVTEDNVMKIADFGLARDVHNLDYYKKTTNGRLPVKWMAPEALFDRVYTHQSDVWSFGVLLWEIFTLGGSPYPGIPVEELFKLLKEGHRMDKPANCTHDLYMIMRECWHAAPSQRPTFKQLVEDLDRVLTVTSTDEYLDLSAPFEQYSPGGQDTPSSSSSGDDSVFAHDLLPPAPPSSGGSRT
Tyrosine-protein kinase Fer (Homo sapiens), sequence (P16591 whole entry, looked up): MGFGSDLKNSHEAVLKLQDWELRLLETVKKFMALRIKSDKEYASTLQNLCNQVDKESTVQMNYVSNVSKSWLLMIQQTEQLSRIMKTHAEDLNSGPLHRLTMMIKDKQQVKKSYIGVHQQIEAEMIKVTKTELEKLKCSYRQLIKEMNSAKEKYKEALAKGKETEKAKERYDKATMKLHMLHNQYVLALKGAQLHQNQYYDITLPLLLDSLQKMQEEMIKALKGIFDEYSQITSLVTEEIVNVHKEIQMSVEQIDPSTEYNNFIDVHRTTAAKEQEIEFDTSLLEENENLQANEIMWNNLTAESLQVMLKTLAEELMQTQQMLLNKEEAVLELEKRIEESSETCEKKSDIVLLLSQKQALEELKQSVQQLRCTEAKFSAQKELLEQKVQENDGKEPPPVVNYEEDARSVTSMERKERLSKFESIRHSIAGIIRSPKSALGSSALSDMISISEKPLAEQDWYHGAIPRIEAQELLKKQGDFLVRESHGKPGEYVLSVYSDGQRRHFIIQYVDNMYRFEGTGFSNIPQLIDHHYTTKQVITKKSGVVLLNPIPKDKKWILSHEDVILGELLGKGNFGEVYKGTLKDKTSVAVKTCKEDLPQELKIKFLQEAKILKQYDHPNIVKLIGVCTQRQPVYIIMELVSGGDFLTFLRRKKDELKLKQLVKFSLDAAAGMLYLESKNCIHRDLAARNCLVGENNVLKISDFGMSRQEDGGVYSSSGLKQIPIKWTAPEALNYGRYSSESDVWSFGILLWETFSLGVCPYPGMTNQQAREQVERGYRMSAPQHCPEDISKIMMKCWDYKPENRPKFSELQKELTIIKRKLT
Tyrosine-protein kinase Fes/Fps (Homo sapiens), sequence (P07332 whole entry): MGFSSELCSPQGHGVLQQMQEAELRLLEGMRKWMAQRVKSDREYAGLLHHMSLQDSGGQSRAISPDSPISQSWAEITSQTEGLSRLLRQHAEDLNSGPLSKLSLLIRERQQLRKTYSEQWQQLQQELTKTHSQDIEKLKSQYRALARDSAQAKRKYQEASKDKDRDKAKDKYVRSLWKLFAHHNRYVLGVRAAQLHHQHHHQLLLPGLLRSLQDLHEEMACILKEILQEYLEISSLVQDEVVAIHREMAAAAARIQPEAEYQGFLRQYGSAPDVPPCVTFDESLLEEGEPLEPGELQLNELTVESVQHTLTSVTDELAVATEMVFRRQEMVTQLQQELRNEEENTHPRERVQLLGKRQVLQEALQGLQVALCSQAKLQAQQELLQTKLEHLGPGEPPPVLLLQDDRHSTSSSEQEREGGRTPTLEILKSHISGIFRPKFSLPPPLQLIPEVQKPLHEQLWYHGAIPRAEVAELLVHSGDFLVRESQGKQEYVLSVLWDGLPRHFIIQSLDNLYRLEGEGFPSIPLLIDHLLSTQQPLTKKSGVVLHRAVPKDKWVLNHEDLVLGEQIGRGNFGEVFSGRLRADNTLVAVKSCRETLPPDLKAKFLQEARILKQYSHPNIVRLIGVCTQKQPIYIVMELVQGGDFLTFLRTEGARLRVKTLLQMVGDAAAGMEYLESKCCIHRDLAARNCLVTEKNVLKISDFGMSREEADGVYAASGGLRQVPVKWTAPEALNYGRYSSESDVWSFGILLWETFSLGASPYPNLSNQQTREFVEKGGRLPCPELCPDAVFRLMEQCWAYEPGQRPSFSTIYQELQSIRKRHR
Fibroblast growth factor receptor 2 (Homo sapiens), sequence (P21802 22-821 limits assumed): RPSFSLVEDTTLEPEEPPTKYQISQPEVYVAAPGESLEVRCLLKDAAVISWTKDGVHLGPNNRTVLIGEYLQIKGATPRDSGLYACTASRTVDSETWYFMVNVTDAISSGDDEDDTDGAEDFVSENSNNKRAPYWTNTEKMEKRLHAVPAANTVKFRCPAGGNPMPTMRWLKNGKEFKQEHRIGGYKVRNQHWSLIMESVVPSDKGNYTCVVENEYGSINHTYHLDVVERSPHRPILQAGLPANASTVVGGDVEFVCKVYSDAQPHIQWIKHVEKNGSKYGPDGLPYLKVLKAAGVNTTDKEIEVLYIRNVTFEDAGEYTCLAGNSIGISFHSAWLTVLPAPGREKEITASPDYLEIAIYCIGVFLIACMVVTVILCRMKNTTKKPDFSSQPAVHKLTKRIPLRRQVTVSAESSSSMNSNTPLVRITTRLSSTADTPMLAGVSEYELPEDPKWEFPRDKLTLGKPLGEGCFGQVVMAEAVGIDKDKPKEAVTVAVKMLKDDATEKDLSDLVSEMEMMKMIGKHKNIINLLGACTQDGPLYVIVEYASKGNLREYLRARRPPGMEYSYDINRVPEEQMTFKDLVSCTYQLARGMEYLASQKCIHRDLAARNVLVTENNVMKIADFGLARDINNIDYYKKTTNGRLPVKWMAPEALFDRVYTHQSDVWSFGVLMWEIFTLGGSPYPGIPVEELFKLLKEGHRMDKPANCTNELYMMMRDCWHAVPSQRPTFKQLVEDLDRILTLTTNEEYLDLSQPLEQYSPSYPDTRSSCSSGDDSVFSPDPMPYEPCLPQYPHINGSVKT

| Structure (SMILES) | inhibition [1] [%] | inhibition [2] [%] | inhibition [3] [%] | inhibition [4] [%] | inhibition [5] [%] | inhibition [6] [%] | inhibition [7] [%] | inhibition [8] [%] | inhibition [9] [%] | inhibition [10] [%] |
| --- | --- | --- | --- | --- | --- | --- | --- | --- | --- | --- |
| Cc1ccc(Nc2ccnc(Nc3cccc(C(N)=O)c3)n2)cc1O | 23.4 | 2.5 | 10.7 | 4.6 | 34.8 | 1.51 | 26.6 | 3.55 | 18.4 | -3.61 |
| COc1cc2ncn(-c3cc(OCc4ccccc4S(C)(=O)=O)c(C#N)s3)c2cc1OC | 10.3 | 2.71 | 3.13 | 12.1 | 19.3 | 8.86 | 31.6 | 9.71 | 24.1 | 2 |
| COc1ccc(-c2nn3ncccc3c2-c2ccnc(Nc3cccc(C(F)(F)F)c3)n2)cc1 | 1.69 | 3.15 | 2.54 | 1.38 | -1.86 | 2.73 | 0.17 | 2.6 | 4.58 | 1.02 |
| Cc1cc(Cl)cc2c1NC(=O)C2=NNc1ccc(S(N)(=O)=O)cc1 | 5.08 | 0.93 | 0.42 | 3.14 | 2.77 | 1.45 | 3.49 | 1.47 | 0.97 | -0.13 |
| NS(=O)(=O)c1ccc(-c2cc3ccncc3cc2OCc2ccccc2)cc1 | 8.24 | 2.42 | 4.62 | 4.72 | 3.35 | 2.27 | 3.78 | 2.04 | 2.76 | -2.59 |
| COc1ccc2ncnc(Nc3ccc(OCc4ccccc4)cc3)c2c1 | 4.76 | 0.67 | 1.33 | 1.89 | -1.53 | 1.22 | 2.56 | 1.63 | 2.3 | 1.47 |
| C[C@@H](Oc1cc(-n2cnc3ccc(OC[C@@H](O)CO)cc32)sc1C(N)=O)c1ccccc1Cl | 4.95 | -0.94 | 0.05 | -7.07 | 0.72 | -1.37 | 8.23 | 0.92 | 6.57 | -1.57 |
| Nc1nccc(C#Cc2cncnc2Nc2ccc(OCc3cccc(F)c3)c(Cl)c2)n1 | 3.48 | 3.46 | 4.65 | 5.53 | 4.02 | 4.45 | 8.42 | 5.34 | 5.62 | 2.52 |
| CS(=O)(=O)CCNCc1nc(-c2ccc3ncnc(Nc4ccc(OCc5cccc(C(F)(F)F)c5)cc4)c3c2)cs1 | 6.92 | 1.48 | 3.22 | 2.15 | 4.98 | 6.08 | 5.8 | 4.91 | 4.35 | 4.89 |
| NS(=O)(=O)c1ccc(NC=C2C(=O)Nc3ccc4ncsc4c32)cc1 | 27.7 | 12.3 | 17.1 | 13.4 | 41.9 | 31.5 | 63.8 |  | 65 | -2.6 |
| CCCN1CCCC(c2ccc(Nc3nc(Nc4cc(F)ccc4C(N)=O)c4cc[nH]c4n3)c(OC)c2)C1 (stereo not drawn) | 84.4 | 61.4 | 81.3 | 3.11 | 3.44 | 4.31 | 5.74 | 5.86 | 4.56 | 0.72 |
| O=C1Nc2ccc(-c3cccnc3)cc2C1=Cc1cc(Br)c(O)c(Br)c1 | 9.05 | 2.71 | 2.85 | 4.47 | 1.74 | 3.81 | 5.51 | 9.43 | 8.18 | 1.39 |
| COc1cc2ncnc(Nc3ccc4c(cnn4Cc4ccccc4)c3)c2cc1OC | 7.92 | 2.06 | 2 | -0.45 | 3.82 | 3.33 | 7.69 | 3.3 | 3.13 | -0.15 |
| COC(=O)c1cncc(/C=C/c2c(C)cc(O)cc2C)c1 | 2 | 1.96 | 3.05 | 4.08 | 0.61 | 4.05 | 7.59 | 6.59 | 4.87 | -1.32 |
| COc1cc(Nc2nccc(-c3cnn4ncccc34)n2)cc(OC)c1 | 58.6 | 10.7 | 53.2 | -4.05 | 7.3 | 1.71 | 23 | 4 | 20.5 | 1.2 |
| c1ccc(Cc2nc3ccc(Nc4ncnc5ccccc45)cc3[nH]2)cc1 | 6.1 | 1.75 | 3.02 | 2.15 | 1.67 | 5.23 | 7.58 | 4.51 | 5.34 | -1.72 |
| Cc1ccc(NC(=O)CC2CC2)cc1-c1ccc(C(=O)NCC2CC2)cc1 | 7.65 | 2.28 | 4 | 5.11 | 4.06 | 1.09 | 4.24 | 2.17 | 3.92 | -2.17 |

| Structure (SMILES) | inhibition [1] [%] | inhibition [2] [%] | inhibition [3] [%] | inhibition [4] [%] | inhibition [5] [%] | inhibition [6] [%] | inhibition [7] [%] | inhibition [8] [%] | inhibition [9] [%] | inhibition [10] [%] |
| --- | --- | --- | --- | --- | --- | --- | --- | --- | --- | --- |
| COC(=O)c1ccc2c(c1)C(=Cc1cc(Br)c(O)c(Br)c1)C(=O)N2 | 7.48 | 3.27 | 4.01 | 3.15 | 6.87 | 7.19 | 8.86 | 8.03 | 5.51 | 4.35 |
| Cc1cc(-c2ccccn2)cc(C)c1/C=C/c1cncc(-c2nn[nH]n2)c1 | 2.12 | 3.53 | 5.62 | 1.35 |  | 4.22 | 7.33 | 5.34 | 4.82 | 2.42 |
| Nc1ccc(C#Cc2cncnc2Nc2ccc(OCc3cccc(F)c3)c(Cl)c2)cc1 | 1.48 | 2.44 | 2.24 | 2.53 | 4.37 | 3.89 | 4.27 | 3.12 | 4.49 | 2.37 |
| CCn1c(-c2nonc2N)nc2ccc(F)cc21 | 7.92 | 2.98 | 2.83 | 3.73 | 10.2 | 5.98 | 4.55 | 7.35 | 5.83 | 2.81 |
| COC(=O)Nc1nc2cc(Oc3ccc(NC(=O)Nc4cccc(Br)c4)cc3)ccc2[nH]1 | 4.33 | 1.77 | 2.25 | 3.32 | 0.5 | 1.09 | 3.33 | 4.36 | 2.66 | -1.88 |
| Cc1cc(O)cc(C)c1/C=C/c1cncc(C(=O)N(C)C)c1 | 1.61 | 1.75 | 1.31 | 1.31 | 1.65 | 4.82 | 5.81 | 3.74 | 3.19 | -0.32 |
| COc1cc2ncnc(Nc3ccc(C)c(O)c3)c2cc1OC | 7.9 | 2.91 | 3.54 | 4.9 | 17.2 | 5.64 | 15.8 | 6.03 | 10.2 | -0.45 |
| N#Cc1cccc(Nc2nccc(-c3cnn4ncccc34)n2)c1 | 48.9 | 7.07 | 34.3 | 4.73 | 8.94 | 7.31 | 23.4 | 9.72 | 17.2 | -0.11 |
| CN(C)CCCn1c(-c2nonc2N)nc2cnccc21 | 3.54 | 2.93 | 2.95 | 3.21 | 3.42 | 2.86 | 6.36 | 6.01 | 3.96 | -1.87 |
| COc1cccc(-n2nc(C)c3c(N/N=C(\C)c4ccncc4)ncnc32)c1 | 1.89 | 0.8 | 0.14 | 1.88 | -1.01 | 3.14 | -0.1 | 1.89 | 2 | 1.2 |
| CCS(=O)(=O)c1ccc(OC)c(Nc2ncc(-c3cccc(OC)c3)o2)c1 | 3.8 | 1.8 | 2.42 | 9.22 | 40.2 | 30.9 | 68.2 | 28.7 | 70 | 2.6 |
| CN(C)C(=O)O[C@H]1CN[C@H](C#Cc2cc3ncnc(Nc4ccc(OCc5cccc(F)c5)c(Cl)c4)c3s2)C1 | -0.03 | 2.17 | 3.06 | 2.33 | 5.24 | 2.11 | 7.78 | 5.3 | 5.64 | 0.8 |
| COc1cc(/C=N/Nc2ncnc3c2cnn3C(C)C)ccc1O | 7.03 | 1.26 | 5.37 | -0.65 | 2.77 | 1.99 | 7.97 | 1.62 | 7.76 | -8.41 |
| CN(c1ccc(NC(=O)Nc2ccc(OC(F)(F)F)cc2)cc1)c1ccnc(Nc2cccc(S(N)(=O)=O)c2)n1 | 60.4 | 4.7 | 21.8 | 2.49 | 20.3 | 16.2 | 53.9 | 3.87 | 23.3 | -0.53 |
| CC(C)c1ccc(Nc2nccc(-c3cnn4ncccc34)n2)cc1 | 16 | 5.26 | 25.5 | 4.84 | 4.17 | 0.37 | 7.86 | 7.5 | 6.25 | 2.11 |
| Cc1nc(-c2ccccc2)n2nc(NCCCN3CCOCC3)ncc12 | 2.98 | 2.16 | 3.03 | -1.62 | -3.57 | 3.94 | 11.8 | 6.35 | 4.45 | 6.31 |
| COc1cccc(-n2ncc3c(N/N=C/c4ccc(C)cc4)ncnc32)c1 | 17.5 | 5.32 | 10.3 | 4.11 | 17.7 | 9.23 | 7.12 | 9.56 | 6.72 | 4.16 |
